{"source": "paper PMC4336329", "about": "(PLoS ONE, 2015)", "note": "Hit rate of the full screen: of about 310,000 compounds, about 14,000 (4.5%) showed an effect of 50% or more. The effect is printed as a negative number. For the sample, strong results were picked, then their nearest neighbours and some compounds at random.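 Further: peak tail current of the secondary pulse compared with the same well before compound.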"}
{"molecular_target": "human ether-à-go-go-related gene (hERG) potassium channel (human, UniProt Q12809)", "sequence (Q12809 whole entry, looked up)": "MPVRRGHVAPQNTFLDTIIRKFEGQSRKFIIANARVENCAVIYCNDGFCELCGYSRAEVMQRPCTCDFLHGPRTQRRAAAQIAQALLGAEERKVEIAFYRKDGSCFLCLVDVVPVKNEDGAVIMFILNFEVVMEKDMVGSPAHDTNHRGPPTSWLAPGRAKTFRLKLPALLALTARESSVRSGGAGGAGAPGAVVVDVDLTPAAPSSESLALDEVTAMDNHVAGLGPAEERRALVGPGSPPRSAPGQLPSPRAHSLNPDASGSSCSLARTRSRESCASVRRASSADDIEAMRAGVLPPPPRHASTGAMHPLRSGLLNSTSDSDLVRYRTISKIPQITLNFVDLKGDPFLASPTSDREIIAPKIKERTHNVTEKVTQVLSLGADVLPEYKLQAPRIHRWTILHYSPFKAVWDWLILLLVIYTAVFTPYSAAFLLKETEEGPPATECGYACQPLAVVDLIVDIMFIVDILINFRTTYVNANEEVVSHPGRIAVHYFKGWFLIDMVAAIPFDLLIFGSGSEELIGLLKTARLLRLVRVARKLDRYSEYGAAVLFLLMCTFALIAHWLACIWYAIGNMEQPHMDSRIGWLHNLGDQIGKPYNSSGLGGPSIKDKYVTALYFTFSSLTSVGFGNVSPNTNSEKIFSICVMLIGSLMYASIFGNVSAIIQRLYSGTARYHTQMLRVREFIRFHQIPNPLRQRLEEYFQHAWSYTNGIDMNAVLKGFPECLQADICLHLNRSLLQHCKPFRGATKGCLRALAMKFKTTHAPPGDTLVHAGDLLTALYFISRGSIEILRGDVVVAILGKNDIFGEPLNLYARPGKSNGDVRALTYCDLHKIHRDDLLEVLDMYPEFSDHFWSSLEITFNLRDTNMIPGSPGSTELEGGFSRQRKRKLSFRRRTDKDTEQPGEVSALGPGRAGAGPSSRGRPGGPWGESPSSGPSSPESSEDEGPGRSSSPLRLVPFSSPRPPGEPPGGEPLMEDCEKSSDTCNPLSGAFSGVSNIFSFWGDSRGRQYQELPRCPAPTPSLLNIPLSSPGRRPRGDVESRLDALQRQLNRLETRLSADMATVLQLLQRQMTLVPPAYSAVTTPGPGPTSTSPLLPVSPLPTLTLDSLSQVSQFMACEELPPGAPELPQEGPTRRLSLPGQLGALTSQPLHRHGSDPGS", "test": "primary screen, population patch clamp on CHO cells stably expressing hERG; higher = less effect of the substance", "units": {"hERG current change (%, negative = inhibition) at 10uM": "%"}}
{"smiles": "CC(CCc1ccccc1)NC(=O)COC(=O)CC1CC2CCC1C2", "note": "(stereo not drawn)", "hERG current change (%, negative = inhibition) at 10uM": -6.07}
{"smiles": "CN1C(=O)c2ccc(C(=O)Nc3ccc(Br)cn3)cc2C1=O", "hERG current change (%, negative = inhibition) at 10uM": 7.17}
{"smiles": "COC(=O)c1scc(C)c1NC(=O)CC1NCCNC1=O", "note": "(stereo not drawn)", "hERG current change (%, negative = inhibition) at 10uM": 11.9}
{"smiles": "O=C(O)CSCC(=O)N1CCN(c2ncnc3scc(-c4ccccc4)c23)CC1", "hERG current change (%, negative = inhibition) at 10uM": 25.4}
{"smiles": "Cn1c(NCCCN2CCOCC2)nc2c1c(=O)n(Cc1ccc(Cl)c(Cl)c1)c(=O)n2C", "hERG current change (%, negative = inhibition) at 10uM": -46}
{"smiles": "CCN1CCN(c2cc(C)c3cc(NC(=O)CCC(=O)Nc4ccc(OC)c(OC)c4)ccc3n2)CC1", "hERG current change (%, negative = inhibition) at 10uM": 4.85}
{"smiles": "COc1ccc(-c2[nH]ncc2CNCCc2ncccc2C)cc1F", "hERG current change (%, negative = inhibition) at 10uM": -41.7}
{"smiles": "COc1ccc(/C=C/CN2CCC(n3nccc3NC(=O)C3CCCC3)CC2)cc1", "hERG current change (%, negative = inhibition) at 10uM": -88.6}
{"smiles": "Cc1cccc(C)c1NC(=O)c1cccc2c1C(=O)N(C1CCCCC1)C2", "hERG current change (%, negative = inhibition) at 10uM": -7.01}
{"smiles": "CC(C)CN1CCC(=O)N([C@H](CSc2ccc(Br)cc2)c2ccccc2)CC1", "hERG current change (%, negative = inhibition) at 10uM": -63.9}
{"smiles": "Cc1cc(C)n(CC(=O)NNC(=O)c2cccc(C(F)(F)F)c2)n1", "hERG current change (%, negative = inhibition) at 10uM": 12.7}
{"smiles": "COc1ccc(CCNC(=O)c2cccc(S(=O)(=O)N3CCOCC3)c2)cc1OC", "hERG current change (%, negative = inhibition) at 10uM": 1.15}
{"smiles": "CCOC(=O)N1CCN(S(=O)(=O)N2CCCC(C(=O)NCCCN3CCCCC3)C2)CC1", "note": "(stereo not drawn)", "hERG current change (%, negative = inhibition) at 10uM": 10}
{"smiles": "CCOC(=O)CNC(=O)Cn1cnc2sc(C)c(S(=O)(=O)N3CCOCC3)c2c1=O", "hERG current change (%, negative = inhibition) at 10uM": 16.4}
{"smiles": "O=C(O)c1cc([N+](=O)[O-])ccc1NCc1ccccn1", "hERG current change (%, negative = inhibition) at 10uM": 12.7}
{"smiles": "Cc1cccc(CNC(=O)c2ccc(NC(=O)C3=CSCCO3)cc2)c1", "hERG current change (%, negative = inhibition) at 10uM": 5.08}
{"smiles": "Cc1c(C(=O)N2CCN(c3ccccn3)CC2)sc2ncnc(N3CCOCC3)c12", "hERG current change (%, negative = inhibition) at 10uM": -59}
{"smiles": "CCCN1CCC(=O)N([C@H](CSc2ccc(OC)cc2)c2ccccc2)CC1", "hERG current change (%, negative = inhibition) at 10uM": -76.5}
{"smiles": "CSCC[C@H](NC(=O)N1CCn2c1nc1ccccc12)C(=O)NCc1ccc(C)cc1", "hERG current change (%, negative = inhibition) at 10uM": -13.3}
{"smiles": "O=C(NCc1ccc2c(c1)OCO2)C1CC(=O)N(CCc2ccccc2)C1", "note": "(stereo not drawn)", "hERG current change (%, negative = inhibition) at 10uM": 3.54}
{"smiles": "CCCCCCN1C=CC(=C/C=C(\\C#N)C(=O)OCC)C=C1", "hERG current change (%, negative = inhibition) at 10uM": -4.32}
{"smiles": "COc1ccc2c(c1)OC[C@H]1[C@H]2N2C(=O)CN(Cc3ccco3)C(=O)[C@@]2(C)[C@H]1c1ccccc1", "hERG current change (%, negative = inhibition) at 10uM": 10.7}
{"smiles": "COc1ccc(-c2nc(CN3CCC(C(=O)N4CCOCC4)CC3)c(C)o2)cc1C", "hERG current change (%, negative = inhibition) at 10uM": -6.98}
{"smiles": "O=C1NC(=O)C(=Cc2ccc(N3CCOCC3)cc2)C(=O)N1", "hERG current change (%, negative = inhibition) at 10uM": 12.9}
